Measurements from PubChem BioAssay (NCI).
About 79,000 compounds went through this panel and 15% of them were active in at least one assay; those are over-represented in the sample as a whole. Calls of active or inactive are those of the source. Cut-off read from the data, not from the text of the source: active = growth inhibition above about 70%; inactive = the rest.

How the values were obtained:
[1] = NCI Yeast Anticancer Drug Screen. Data for the rad52 strain (AID 147);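 note: 0% = growth of vehicle-treated control cultures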; settings: S. cerevisiae rad52 mutant growth inhibition, stronger effect = higher value
How it was run: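 Here a repair-compromised yeast strain receives each compound; its growth is then quantified and normalised to vehicle-only controls.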

[2] = NCI Yeast Anticancer Drug Screen. Data for the wt1 strain (AID 149);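 note: 0% = growth of vehicle-treated wt1 cultures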; settings: S. cerevisiae wt1 strain (SPY 50644) growth inhibition, stronger effect = higher value
How it was run: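 Measured: growth of wt1 yeast under compound versus vehicle treatment, reported as inhibition.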

[3] = NCI Yeast Anticancer Drug Screen. Data for the rad50EPP+ strain (AID 151);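 note: 0% = growth of vehicle-treated control cultures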; settings: S. cerevisiae rad50 mutant strain, stronger effect = higher value
How it was run: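 Read-out is yeast growth inhibition relative to vehicle; cells used were the rad50EPP+ strain.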

[4] = NCI Yeast Anticancer Drug Screen. Data for the mgt1 strain (AID 153); settings: S. cerevisiae mgt1 mutant growth inhibition, stronger effect = higher value
How it was run: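 Measured: inhibition of mgt1 yeast growth by compound, normalized to vehicle-treated cultures.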

[5] = NCI Yeast Anticancer Drug Screen. Data for the rad50 strain (AID 155);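 note: 0% = growth of vehicle-only cultures of the same strain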; settings: S. cerevisiae rad50 strain growth inhibition, stronger effect = higher value
How it was run: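 Growth of the mutant yeast was measured after compound exposure and referenced to vehicle-treated cultures.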

[6] = NCI Yeast Anticancer Drug Screen. Data for the mec2-1 strain (AID 157); settings: S. cerevisiae mec2-1 strain, stronger effect = higher value
How it was run: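 Using mec2-1 yeast: add compound, measure growth, express inhibition versus vehicle-treated cultures.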

[7] = NCI Yeast Anticancer Drug Screen. Data for the rad14 strain (AID 159);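 note: 0% = growth of vehicle-treated control cultures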; settings: S. cerevisiae rad14 strain growth inhibition, stronger effect = higher value
How it was run: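 Here, inhibition of yeast growth was measured after compound exposure, using a strain with a genetic defect in DNA damage repair and vehicle-treated cultures as the reference.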

[8] = NCI Yeast Anticancer Drug Screen. Data for the sgs1 mgt1 strain (AID 161);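 note: 0% = growth of cultures given vehicle only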; settings: S. cerevisiae sgs1 mgt1 strain, stronger effect = higher value
How it was run: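 Compounds are added to genetically altered yeast, and growth is compared with cultures given vehicle alone to give percent inhibition.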

[9] = NCI Yeast Anticancer Drug Screen. Data for the CLN2oe strain (AID 163);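 note: 0% = growth of vehicle-only control cultures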; settings: S. cerevisiae CLN2oe strain, stronger effect = higher value
How it was run: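 Whole-cell yeast growth assay. A strain engineered for altered cell-cycle control received compound, and inhibition relative to vehicle-treated cultures was recorded.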

[10] = NCI Yeast Anticancer Drug Screen. Data for the cln2 rad14 strain (AID 165);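 note: 0% = growth equal to vehicle treated cultures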; settings: S. cerevisiae cln2 rad14 strain, stronger effect = higher value
How it was run: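 Yeast strain cln2 rad14, bearing defects in cell cycle control and DNA repair, serves as the test system; values reflect growth inhibition compared with vehicle.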

[11] = NCI Yeast Anticancer Drug Screen. Data for the bub3 strain (AID 167); settings: S. cerevisiae bub3 mutant strain, stronger effect = higher value
How it was run: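 Whole-cell yeast assay. The mutant strain was incubated with compounds, and growth inhibition was determined by comparison with vehicle-treated cells.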

[12] = NCI Yeast Anticancer Drug Screen. Data for the wt2 strain (AID 169);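 note: 0% = growth of vehicle-treated yeast cultures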; settings: S. cerevisiae wt2 strain growth inhibition, stronger effect = higher value
How it was run: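 Treated yeast vs. vehicle-treated yeast: growth inhibition determined.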

[13] = NCI Yeast Anticancer Drug Screen. Data for the mlh1 strain (AID 171);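 note: 0% = growth of vehicle-treated control cultures of the same strain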; settings: S. cerevisiae mlh1 strain growth inhibition, stronger effect = higher value
How it was run: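 A yeast strain with a defined genetic lesion serves as the test organism. Cultures receive compound or vehicle, and growth is measured.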

[14] = NCI Yeast Anticancer Drug Screen. Data for the sgs1 strain (AID 173);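 note: 0% = growth of vehicle-only control cultures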; settings: S. cerevisiae sgs1 mutant, stronger effect = higher value
How it was run: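 A genetically defined yeast mutant is incubated with the test compound, and its growth is compared to that of the same strain given vehicle.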

[15] = NCI Yeast Anticancer Drug Screen. Data for the mlh1 rad18 strain (AID 175); settings: S. cerevisiae mlh1 rad18 strain growth inhibition, stronger effect = higher value
How it was run: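 Steps: expose repair-defective yeast to compound; measure growth; express inhibition against vehicle-treated controls.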

[16] = NCI Yeast Anticancer Drug Screen. Data for the rad18 strain (AID 177); settings: S. cerevisiae rad18 mutant growth inhibition, stronger effect = higher value
How it was run: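 Measured value is growth inhibition of a yeast strain bearing a DNA repair alteration, referenced to vehicle-treated cells.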

[17] = at 5.0 µM (retest, dose inferred, filed as 0.5)
[18] = at 50.0 µM (retest, dose inferred, filed as 5.0)

Measured: growth inhibition

c1c(N2CCOCC2)ssc1=[N+]1CCOCC1
inactive: [1]; at 1.2 µM 0% | [1]; at 3.7 µM 0% | [1]; at 11.0 µM -4% | [1]; at 33.0 µM -4% | [1]; at 100.0 µM -2% | [2]; at 1.2 µM -3% | [2]; at 3.7 µM -1% | [2]; at 11.0 µM 0% | [2]; at 33.0 µM 0% | [2]; at 100.0 µM -1% | [3]; at 1.2 µM 1% | [3]; at 3.7 µM 3% | [3]; at 11.0 µM 3% | [3]; at 33.0 µM 3% | [3]; at 100.0 µM 5% | [4]; at 1.2 µM 0% | [4]; at 3.7 µM 2% | [4]; at 11.0 µM -1% | [4]; at 33.0 µM 0% | [4]; at 100.0 µM 1% | [5]; at 1.2 µM -3% | [5]; at 3.7 µM -2% | [5]; [17] 4% | [5]; at 11.0 µM -5% | [5]; at 33.0 µM -3% | [5]; [18] 1% | [5]; at 50.0 µM 54.5% | [5]; at 100.0 µM -2% | [6]; at 1.2 µM 0% | [6]; at 3.7 µM -2% | [6]; [17] 0% | [6]; at 11.0 µM -1% | [6]; at 33.0 µM -1% | [6]; [18] 3% | [6]; at 50.0 µM 51.1% | [6]; at 100.0 µM 1% | [7]; at 1.2 µM -1% | [7]; at 3.7 µM 0% | [7]; at 11.0 µM 3% | [7]; at 33.0 µM 1% | [7]; at 100.0 µM -2% | [8]; [17] 4% | [8]; [18] 2% | [8]; at 50.0 µM 69.1% | [9]; at 1.2 µM 0% | [9]; at 3.7 µM 4% | [9]; at 11.0 µM 3% | [9]; at 33.0 µM 2% | [9]; at 100.0 µM 0% | [10]; [17] -1% | [10]; [18] 7% | [10]; at 50.0 µM 20.7% | [11]; at 1.2 µM 0% | [11]; at 3.7 µM 0% | [11]; [17] -1% | [11]; at 11.0 µM 1% | [11]; at 33.0 µM -2% | [11]; [18] 6% | [11]; at 50.0 µM 51.5% | [11]; at 100.0 µM -2% | [12]; at 1.2 µM 0% | [12]; at 3.7 µM -1% | [12]; at 11.0 µM 0% | [12]; at 33.0 µM 0% | [12]; at 100.0 µM 1% | [13]; at 1.2 µM -1% | [13]; at 3.7 µM 0% | [13]; at 11.0 µM 0% | [13]; at 33.0 µM 0% | [13]; at 100.0 µM -5% | [14]; at 1.2 µM 0% | [14]; at 3.7 µM 1% | [14]; at 11.0 µM 3% | [14]; at 33.0 µM 2% | [14]; at 100.0 µM -3% | [15]; [17] 2% | [15]; [18] 9%
active: [15]; at 50.0 µM 82.7%

CN(CCc1ccc(Br)cc1)CCN1CCCCC1
inactive: [1]; at 1.2 µM 19% | [1]; at 3.7 µM 26% | [1]; at 11.0 µM 51% | [2]; at 1.2 µM 8% | [2]; at 3.7 µM 16% | [2]; at 11.0 µM 20% | [2]; at 33.0 µM 60% | [3]; at 1.2 µM -1% | [3]; at 3.7 µM 0% | [3]; at 11.0 µM -1% | [3]; at 33.0 µM 0% | [3]; at 100.0 µM 6% | [4]; at 1.2 µM 7% | [4]; at 3.7 µM 20% | [5]; at 1.2 µM 15% | [5]; at 3.7 µM 18% | [5]; [17] 9% | [5]; at 11.0 µM 38% | [6]; at 1.2 µM 17% | [6]; at 3.7 µM 24% | [6]; [17] 13% | [6]; at 11.0 µM 35% | [7]; at 1.2 µM 31% | [7]; at 3.7 µM 49% | [7]; at 11.0 µM 68% | [8]; [17] 30% | [9]; at 1.2 µM 15% | [9]; at 3.7 µM 26% | [9]; at 11.0 µM 46% | [10]; [17] 55% | [11]; at 1.2 µM 20% | [11]; at 3.7 µM 29% | [11]; [17] 20% | [11]; at 11.0 µM 60% | [12]; at 1.2 µM 8% | [12]; at 3.7 µM 23% | [12]; at 11.0 µM 47% | [13]; at 1.2 µM 11% | [13]; at 3.7 µM 22% | [13]; at 11.0 µM 41% | [14]; at 1.2 µM 16% | [14]; at 3.7 µM 41% | [14]; at 11.0 µM 65% | [15]; [17] 6% | [16]; at 1.2 µM 27% | [16]; at 3.7 µM 53% | [16]; at 11.0 µM 54%
active: [1]; at 33.0 µM 81% | [1]; at 100.0 µM 98% | [2]; at 100.0 µM 97% | [4]; at 11.0 µM 70% | [4]; at 33.0 µM 94% | [4]; at 100.0 µM 99% | [5]; at 33.0 µM 91% | [5]; [18] 74% | [5]; at 50.0 µM 78.3% | [5]; at 100.0 µM 98% | [6]; at 33.0 µM 74% | [6]; [18] 73% | [6]; at 50.0 µM 86.7% | [6]; at 100.0 µM 99% | [7]; at 33.0 µM 97% | [7]; at 100.0 µM 98% | [8]; [18] 86% | [8]; at 50.0 µM 92.5% | [9]; at 33.0 µM 78% | [9]; at 100.0 µM 98% | [10]; [18] 88% | [10]; at 50.0 µM 83.2% | [11]; at 33.0 µM 94% | [11]; [18] 88% | [11]; at 50.0 µM 91% | [11]; at 100.0 µM 98% | [12]; at 33.0 µM 93% | [12]; at 100.0 µM 99% | [13]; at 33.0 µM 82% | [13]; at 100.0 µM 99% | [14]; at 33.0 µM 96% | [14]; at 100.0 µM 99% | [15]; [18] 86% | [15]; at 50.0 µM 92.5% | [16]; at 33.0 µM 94% | [16]; at 100.0 µM 98%
